Bioassay records as filed in PubChem.
Anthrax LF prot: inhibitors of Bacillus anthracis lethal factor protease; inhibition, % at 10 µM; AID 588501; 0.12% of 360,000 active; multiplex microsphere protease cleavage assay, LF; also: plate controls were buffer without enzyme for full effect and enzyme alone for no effect
Target sequence (P15917 whole entry, looked up): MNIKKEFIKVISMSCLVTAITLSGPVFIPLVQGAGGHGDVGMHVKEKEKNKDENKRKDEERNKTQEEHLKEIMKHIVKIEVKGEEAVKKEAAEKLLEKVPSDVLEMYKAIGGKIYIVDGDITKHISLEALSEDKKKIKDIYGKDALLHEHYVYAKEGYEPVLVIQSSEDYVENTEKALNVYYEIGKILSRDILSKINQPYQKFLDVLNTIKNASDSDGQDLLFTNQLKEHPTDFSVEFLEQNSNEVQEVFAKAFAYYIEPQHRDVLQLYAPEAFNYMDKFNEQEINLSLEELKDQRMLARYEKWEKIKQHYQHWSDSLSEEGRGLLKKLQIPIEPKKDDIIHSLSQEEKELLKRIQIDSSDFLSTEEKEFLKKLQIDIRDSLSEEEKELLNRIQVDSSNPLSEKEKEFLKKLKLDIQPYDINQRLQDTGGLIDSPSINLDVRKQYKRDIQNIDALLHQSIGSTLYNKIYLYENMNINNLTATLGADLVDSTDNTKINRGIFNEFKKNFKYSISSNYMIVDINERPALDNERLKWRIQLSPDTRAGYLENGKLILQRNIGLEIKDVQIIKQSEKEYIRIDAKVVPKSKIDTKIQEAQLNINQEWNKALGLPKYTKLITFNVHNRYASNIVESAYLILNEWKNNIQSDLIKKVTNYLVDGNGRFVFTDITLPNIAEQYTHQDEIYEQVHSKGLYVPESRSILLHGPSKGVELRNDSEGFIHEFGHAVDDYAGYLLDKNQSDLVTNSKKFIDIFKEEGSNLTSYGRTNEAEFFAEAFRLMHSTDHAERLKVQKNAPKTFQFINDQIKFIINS
Bead autofluor: counter-screen for toxin protease inhibitors: compound fluorescence; compound autofluorescence counterscreen, microsphere flow cytometry; hits give high values; fluorescence intensity (no concentration beside the values); 3.1% of 360,000 active; in the data active = fluorescence intensity above about 16000; inconclusive = no clear call, values can overlap the other calls
SARS 3CLpro inh: SARS-CoV 3CLpro protease inhibition; recombinant SARS-CoV 3CLpro, quenched FRET peptide cleavage; inhibition, % at 6 µM; 0.14% of 290,000 active; P0C6X7; in the data active = inhibition above about 12%
BoNT-F LC inh: BoNT F light chain protease inhibition; Multiplex microsphere protease cleavage assay, flow cytometry; inhibition, % at 10 µM; 0.22% of 360,000 active; in the data active = inhibition above about 35%, passing the limit was not always enough; inconclusive = no clear call, values can overlap the other calls; also: plate controls were buffer without enzyme for full effect and enzyme alone for no effect
BoNT-A LC inh2: inhibitors of Botulinum neurotoxin A light chain protease | multiplex microsphere protease substrate cleavage, flow cytometry | inhibition, % at 10 µM | 0.17% of 360,000 active | AID 588499; also: plate controls were buffer without enzyme for full effect and enzyme alone for no effect
* = called active by the depositor; ? = inconclusive; · = no result shown. Only some compounds are listed: those with a hit (about 3.5% of all), similar ones and a draw of the others. Rule as the data show it, unless noted: active = inhibition above about 30%; inconclusive = no clear call, values can overlap the other calls; inactive = below that.

SMILES	Anthrax LF prot	Bead autofluor	SARS 3CLpro inh	BoNT-F LC inh	BoNT-A LC inh2
Cc1ccc(C2(C(F)(F)F)NC(=O)N3CCN=C3S2)cc1 (centres undefined)	-2.7	21208*	1.3	2.8	?
COc1ccc2[nH]c(=O)c(CN(CCO)C(=O)c3cccs3)cc2c1	-0.4	22556*	-5.0	1.9	1.0
O=C(Nc1cccnc1)Nc1ccccc1Cl	-2.7	5339	1.5	-0.9	0.5
NCCCC[C@H]1CNC(=S)N1CCc1cc(C(F)(F)F)cc(C(F)(F)F)c1	-4.1	4262	-4.1	-3.2	-1.0
Cc1ccc2c(C)nc(Nc3nc(CSc4nnnn4-c4ccccc4)cc(=O)[nH]3)nc2c1	-16.9	14839	-0.5	7.6	?
O=c1ncn(-c2ccccc2F)c2ncccc12	1.2	21215*	-1.1	4.1	4.0
O=C(NCCN1CCNC1=O)C1CCC(=O)N(CCc2ccccc2)C1 (centres undefined)	-4.1	5484	0.0	7.2	0.9
Cc1ccc(-n2c(SCC(=O)N3CCCc4ccccc43)nnc2-c2cccnc2)c(C)c1	9.6	26671*	-5.0	24.1	6.6
CCc1ccc(NC(=O)CSCCN2C(=O)c3ccccc3C2=O)cc1	-0.8	2827	1.6	-4.2	0.2
Cc1cccc(NC(=O)COc2ccc3oc4c(c3c2)CCCC4)n1	-3.8	23564*	-6.1	-0.9	-1.7
FC(F)(F)c1ccc(C2[C@H]3CN(Cc4cccnc4)[C@H](c4ccccc4)C34CC2(c2cccnc2)C4)cc1 (some centres undefined)	-5.7	4449	·	-5.1	-0.1
CCOC(=O)Cn1nnnc1CN(Cc1cccs1)Cc1cc2cc(C)cc(C)c2[nH]c1=O	4.2	23938*	3.2	-1.1	-0.6
CCc1noc(C)c1C(=O)NCCc1ccc(OC)c(OC)c1	-1.6	24111*	-1.0	0.8	?
Cc1cccc(CN(C)C)c1OC(=O)N(C)C	-1.5	20578*	-5.3	5.9	?
CCCCNc1ccccc1C(=O)OCC(=O)Nc1ccc(S(N)(=O)=O)cc1	-11.9	17458*	1.9	11.0	6.4
Cc1ccc(C(=O)N[C@@H](C)CN2C3=NC[C@H](C(C)C)N3C[C@H]2Cc2ccc(O)cc2)cc1Br	-3.7	3546	-1.5	-20.4	-0.1
CNC(=O)CSc1nc2nn(-c3ccccc3)c(=O)c-2c2n1CCCCC2	-0.8	21375*	3.8	-1.5	-3.2
CCOc1ccc(C(=O)Nc2cccc3nsnc23)cc1[N+](=O)[O-]	-1.8	2731	3.9	-1.3	-0.2
CCOC(=O)C1C(c2ccccc2O)NC(=O)NC1(O)C(F)(F)F (centres undefined)	-5.0	3336	3.3	18.1	1.3
Cc1ccc(-c2[nH]nc3c2C(c2cccnc2)C(C#N)=C(N)O3)cc1 (centres undefined)	-3.4	23057*	0.3	0.1	?
CCNc1nc(NCC)nc(Nn2cnnc2)n1	0.8	20282*	3.1	0.4	-0.4
CCN(CC)C(=O)Oc1ccc2c(=O)c(-c3ccccc3)coc2c1	-0.3	21592*	0.7	4.0	1.8
Cc1nc(N2CCN(c3ccccc3)CC2)nc2c1C(=O)CCC2	-2.7	22851*	5.0	-0.4	0.7
Cc1ccc(C(=O)NCc2ccco2)cc1S(=O)(=O)Nc1cccc(Cl)c1	-0.6	21942*	-3.4	2.1	?
O=C(NCCc1ccccc1)c1nc2ncccn2n1	-1.4	7988	-2.1	2.7	0.3
SMILES	Anthrax LF prot	Bead autofluor	SARS 3CLpro inh	BoNT-F LC inh	BoNT-A LC inh2
CC(=NCc1cccnc1)c1c(O)n(-c2ccc(C)cc2)c(=O)[nH]c1=O	0.3	8276	0.8	11.1	1.8
Cc1sc2nc(SCC(=O)OC(C)C)n(C)c(=O)c2c1C	-10.8	11032	-2.3	-6.3	-2.0
Cc1cc(C)cc(N(C(C)C(=O)NCCC2=CCCCC2)S(C)(=O)=O)c1 (centres undefined)	-0.5	23149*	-2.0	-4.6	-2.5
CC(=O)c1sc(NC(=O)CCS(=O)(=O)c2ccccc2)nc1C	4.8	3887	3.4	11.7	1.7
COc1ccc(NC(=O)N2CCCC2C(=O)Nc2cccc(C)c2C)cc1 (centres undefined)	-0.8	5511	4.5	8.2	0.0
O=C(Nc1cccc(Cl)c1)OC1CCCCc2cccnc21 (centres undefined)	-8.5	6207	0.1	-4.4	0.4
Cc1cc(C)c(C)c(OCc2nc(-c3cccnc3)no2)c1	-3.9	21478*	-0.8	2.0	2.0
COc1ccc(NC(=O)c2cccnc2)c(OC)c1	-0.8	20616*	3.5	2.5	?
Cn1c(=O)c(=O)n(C)c2cc(S(=O)(=O)N3CCCCC3)ccc21	-1.0	23051*	4.8	-1.4	0.2
CCOC(=O)c1ccc(NC(=O)Nc2ccc3c(c2)OCCO3)cc1	-8.9	9020	-1.0	0.8	0.2
Cc1cc(C)c(S(=O)(=O)Nc2cccnc2)c(C)c1	-0.1	22484*	-0.7	1.9	2.2
COc1ccc(Oc2cnc3ccccc3n2)cc1	-1.2	2240	4.5	7.6	0.3
CC1CCN(CCCNC(=O)c2cc3sccc3n2C)CC1	-2.4	20532*	-6.9	1.5	3.1
CCOC(=O)C1C(=O)NC(N2CCN(Cc3ccccc3)CC2)=NC1c1ccccc1 (centres undefined)	-5.0	11601	0.5	-8.4	-0.9
Cn1c(CNC(=O)c2cccs2)nnc1SCC(=O)Nc1ccc(Cl)cc1	-4.0	21585*	3.1	0.3	?
Cc1ccc(Cn2nnc3c(=O)[nH]c(C4CCN(C(=O)c5cccs5)CC4)nc32)cc1	-0.3	23099*	1.6	-3.2	-1.1
COc1ccc(CNC(=O)CCOc2ccc(C(C)(C)C)cc2)cc1	-10.8	5794	6.5	0.6	0.0
CCCN(CCC)C(=O)C1CCN(c2cc(C)nc3c(-c4ccc(OC)c(OC)c4)c(C)nn23)CC1	4.7	5335	-4.2	-12.1	0.1
Cc1ccc(/C=N/NC(=O)c2ccco2)s1	-0.8	25160*	-3.5	-3.7	-2.7
O=C(NCc1ccc(Cl)cc1)c1cc(-c2ccco2)on1	-0.6	11224	-1.6	-11.3	-1.0
COc1ccc(-c2nnn(CC(=O)N(CC(=O)NC3CCCC3)Cc3cccs3)n2)cc1OC	-2.0	24334*	-0.1	-4.8	-2.3
CCCn1c(SCC(=O)Nc2ccccc2C(=O)OC)nc2c1c(=O)n(C)c(=O)n2C	1.6	20496*	-0.8	-1.0	-1.9
Clc1cccc(Oc2cnc3ccccc3n2)c1	-1.1	16039	1.3	1.0	1.1
COc1ccc(C(=O)CSc2[nH]c(=O)cc(C(F)(F)F)c2C#N)cc1	0.6	4107	-1.3	6.2	-0.3
COc1cc(Br)cc2cc(C(=O)NCC3CCCO3)c(=O)oc12 (centres undefined)	-1.1	22610*	1.9	-2.6	?
O=C(O)CSc1ncnc2nc[nH]c12	-0.4	20292*	0.1	-0.2	0.5
O=C(Cc1c(C(=O)O)[nH]c2ccccc12)Nc1ccc2c(c1)OCO2	-2.6	16805*	6.6	-4.2	-0.5
O=C(Nc1cccn2ncnc12)c1ccccc1	-2.5	21325*	-4.0	4.7	3.1
